Source: PubChem (several laboratories)
Hits are enriched below; roughly 3.8% of the tested compounds scored in any of these assays.
proKLK7 act – proKLK7 (human) activation, primary screen; P49862; purified proKLK7, EDANS-DABCYL substrate fluorescence; 100% is mature enzyme control, 0% vehicle; activation, % at 7 µM; actives 0.9% (n = 370,000);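 active means activation above the mean of all tested compounds plus 3 SD, computed per campaign excluding outliers beyond control limits, cut at about 13% in these data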
Ecoli rRNA inh – inhibitors of bacterial rRNA selective over humanized ribosomes; E. coli WT GFP vs humanized-ribosome RFP mutants, fluorescence, 24 h; hits give low values; DMSO median 0, no signal -100; GFP signal change (wild-type ribosome), % (test concentration not listed); actives 1.6% (n = 350,000);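 active means significant combined selectivity score with lowered wild-type GFP, culture density cut under 30%, mutant RFP and density less affected; inactive means any of these conditions unmet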
ADAM17 inh – ADAM17 inhibition, QFRET primary screen. P78536. actives 0.83% (n = 370,000). inhibition, % at 6.95 µM. recombinant ADAM17, EDANS/DABCYL FRET peptide cleavage;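 active means inhibition above the mean of compounds lying between control limits plus 3 SD, set per campaign, cut at about 8.5% in these data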
Target sequence (P78536 215-824 limits assumed): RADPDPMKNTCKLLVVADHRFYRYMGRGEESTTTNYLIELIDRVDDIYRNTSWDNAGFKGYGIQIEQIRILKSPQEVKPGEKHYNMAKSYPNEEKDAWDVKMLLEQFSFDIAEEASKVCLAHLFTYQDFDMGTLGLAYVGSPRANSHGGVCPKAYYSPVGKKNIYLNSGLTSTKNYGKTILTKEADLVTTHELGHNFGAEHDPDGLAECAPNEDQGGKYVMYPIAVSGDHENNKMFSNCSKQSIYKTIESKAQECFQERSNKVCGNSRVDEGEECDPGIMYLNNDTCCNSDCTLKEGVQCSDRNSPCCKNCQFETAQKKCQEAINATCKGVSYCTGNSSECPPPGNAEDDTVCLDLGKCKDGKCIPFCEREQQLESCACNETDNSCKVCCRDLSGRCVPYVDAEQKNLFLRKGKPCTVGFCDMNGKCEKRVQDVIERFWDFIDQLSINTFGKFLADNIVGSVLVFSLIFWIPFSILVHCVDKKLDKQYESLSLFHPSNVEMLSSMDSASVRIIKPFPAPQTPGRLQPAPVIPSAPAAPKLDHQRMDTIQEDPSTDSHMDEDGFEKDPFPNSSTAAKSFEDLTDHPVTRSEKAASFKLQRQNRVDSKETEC
ADAM10 inh – inhibitors of human ADAM10; recombinant ADAM10, EDANS/DABCYL FRET peptide cleavage, 3 h; O14672; inhibition, % at 7 µM; actives 0.62% (n = 370,000);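 active means inhibition above a per-campaign cutoff equal to the mean of compounds falling between control-based bounds plus 3 SD, cut at about 20% in these data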
FGF22 binding – shifts melting point of recombinant human FGF22. Q9HCT0. AID 651658. activity (Tm shift, normalised), % at 9.99 µM. recombinant FGF22 thermal shift, SYPRO orange fluorescence; percent of sucrose octasulfate shift, DMSO zero. actives 1.5% (n = 340,000);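 active means mean Tm shift, scaled 0 neutral to 100 positive control, at about 1.3% or above, every replicate too, limit read from the data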
ADAM10 confirm – confirmation of inhibitors of human ADAM10 | inhibition, % at 6.95 µM | actives 1% (n = 2,100) | shares compounds with ADAM10 inh | ADAM10 QFRET peptide cleavage, EDANS fluorescence;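 active means inhibition above about 20% chosen separately for each screening run, limit read from the data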
ADAM17 counter – ADAM17 inhibition, counter-screen for ADAM10 exosite hits; inhibition, % at 6.95 µM; AID 743214; actives 0.5% (n = 2,100); shares compounds with ADAM10 inh; ADAM17 QFRET peptide cleavage, EDANS fluorescence;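 active means mean triplicate inhibition above the solvent-only control wells' mean plus 3 SD, cut at about 12% in these data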
ADAM10 counter – counter-screen for ADAM17 exosite inhibitors: inhibitors of human ADAM10; shares compounds with ADAM17 inh; recombinant ADAM10, EDANS/DABCYL FRET peptide cleavage, 3 h; inhibition, % at 6.95 µM; actives 47% (n = 2,900); AID 743256;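 active means mean inhibition over the triplicate runs exceeds the activity threshold set in the earlier primary screen, cut at about 20% in these data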
ADAM17 confirm – confirmation of inhibitors of human ADAM17; actives 65% (n = 2,900); inhibition, % at 6.95 µM; recombinant ADAM17, EDANS/DABCYL QFRET peptide cleavage; shares compounds with ADAM17 inh; AID 743257;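 active means mean inhibition across replicates above the hit cutoff set in the primary screen, cut at about 8.5% in these data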
Large screens that a line does not name were inactive (follow-up assays come after a bar, where shown).

CCc1ccc(-c2cn(C3CCCCC3)c(=S)[nH]2)cc1	ADAM17 inh 9.6, ADAM10 inh 28.8 | ADAM10 confirm inactive | ADAM17 counter inactive | ADAM10 counter inactive | ADAM17 confirm inactive
Cc1cc(F)ccc1C(O)c1ncc(-c2cccc(OCc3ccccc3)c2)[nH]1 (centres undefined)	ADAM17 inh 9.7, ADAM10 inh 29.4 | ADAM10 confirm inactive | ADAM17 counter inactive | ADAM10 counter 38.7 | ADAM17 confirm 20.2
COc1ccc(/C=N/NC(N)=S)cc1OC(=O)c1ccccc1	ADAM17 inh 9.1 (no result: Ecoli rRNA inh, FGF22 binding) | ADAM10 counter inactive | ADAM17 confirm inactive
CCOC(=O)c1nc(C)sc1-c1ccnn1S(=O)(=O)c1ccccc1C(F)(F)F	none (no result: Ecoli rRNA inh)
C/C=C/c1ccccc1[C@@H]1[C@H](C#N)N(C(=O)c2cccnc2)[C@H]1CO	none (no result: proKLK7 act, ADAM17 inh, ADAM10 inh, FGF22 binding)
O=C(Nc1ccccc1)OC1CCC2CC1CCC2OC(=O)Nc1ccccc1 (centres undefined)	ADAM17 inh 11.5, ADAM10 inh 23.6 | ADAM10 confirm inactive | ADAM17 counter inactive | ADAM10 counter 38.4 | ADAM17 confirm 18.4
C[C@@H]1CN([C@H](C)CO)C(=O)c2cc(C#CCc3ccccc3)cnc2O[C@@H]1CN(C)C(=O)C1CC1	none (no result: proKLK7 act, ADAM17 inh, ADAM10 inh)
CC(C)C[C@H](NC(=O)c1nc[nH]c1C(=O)NCc1ccc(CNC(=O)OC(C)(C)C)cc1)C(=O)OC(C)(C)C	ADAM17 inh 16.3, ADAM10 inh 24.4 | ADAM10 confirm inactive | ADAM17 counter inactive | ADAM10 counter 52.5 | ADAM17 confirm 24.7
CSc1ccc(CN(C)Cc2cc(=O)oc3c(C)c(C)ccc23)cc1	none
CCCNC(=O)N1CC2(CN(Cc3ccccn3)C2)c2c(n(C)c3cc(OC)ccc23)[C@H]1CO	none (no result: proKLK7 act, ADAM17 inh, ADAM10 inh, FGF22 binding)
COc1ccc(S(=O)(=O)NCC(c2ccco2)N2CCc3ccccc32)cc1 (centres undefined)	ADAM17 inh 14.1 | ADAM10 counter inactive | ADAM17 confirm 12.4
COc1ccccc1N(CC(O)Cn1c2ccccc2c2ccccc21)S(=O)(=O)c1ccccc1 (centres undefined)	none
CCOC(=O)C1=CC[C@@H](c2ccccc2)[C@@H]1C(=O)c1ccc(OC)cc1	none (no result: proKLK7 act, Ecoli rRNA inh, ADAM17 inh, ADAM10 inh)
Cc1cccc2cc(CN(Cc3ccco3)C(=O)Nc3cccc(C#N)c3)c(Cl)nc12	ADAM17 inh 9.9, ADAM10 inh 28.8 | ADAM10 confirm inactive | ADAM17 counter inactive | ADAM10 counter 42.0 | ADAM17 confirm 23.1
COC(=O)CN1C(=S)N(Cc2ccccc2)C(=O)C1CC(=O)Nc1ccc(Br)cc1 (centres undefined)	ADAM17 inh 11.9, ADAM10 inh 23.4 (no result: Ecoli rRNA inh, FGF22 binding) | ADAM10 confirm inactive | ADAM17 counter inactive | ADAM10 counter 26.6 | ADAM17 confirm 12.6
CCc1nnc(NC(=O)CCS(=O)(=O)Cc2ccccc2)s1	none
C=CC[C@@H](CC(=O)N[C@@H](CO)Cc1ccccc1)C(=O)N[C@H](COC(=O)[C@@H](CC=C)CC(=O)OC(C)(C)C)Cc1c[nH]c2ccccc12	ADAM17 inh 8.7, ADAM10 inh 26.5 | ADAM10 confirm inactive | ADAM17 counter inactive | ADAM10 counter 39.0 | ADAM17 confirm 18.5
O=C(CN1CCOCC1)Nc1ccc(OC(F)(F)F)cc1	none
CCN(CC)C(=O)COc1ccc(N(C)S(=O)(=O)c2ccc(NC(C)=O)cc2)cc1	none
CCC(=O)N1CC2(C1)[C@H](c1ccc(-c3ccc(F)cc3)cc1)[C@H](CO)N2C(=O)CC	none (no result: proKLK7 act, ADAM17 inh, ADAM10 inh)
COc1ccc(S(=O)(=O)Nc2ccc3c(c2)C(=O)N([C@@H](C)CO)C[C@@H](C)[C@H](CN(C)C)OCCCC[C@@H](C)O3)cc1	none (no result: proKLK7 act, ADAM17 inh, ADAM10 inh)
Cc1ccc(C(C(=O)NCc2ccco2)N(CCc2ccccc2)C(=O)Cn2nnc3ccccc32)o1 (centres undefined)	ADAM17 inh 10 (no result: Ecoli rRNA inh, FGF22 binding) | ADAM10 counter inactive | ADAM17 confirm 10
CCOC(=O)c1ccc(NC(=O)C2CCCN(S(=O)(=O)c3ccc(F)cc3)C2)cc1 (centres undefined)	ADAM17 inh 8.8, ADAM10 inh 25.2 (no result: Ecoli rRNA inh, FGF22 binding) | ADAM10 confirm inactive | ADAM17 counter inactive | ADAM10 counter inactive | ADAM17 confirm 12.8
COc1ccc(-c2ccc3c(n2)CCCN3S(=O)(=O)c2ccc(F)cc2)cc1	none
C[C@@H]1CCCCO[C@@H](CN(C)C(=O)Nc2ccc3c(c2)OCO3)[C@H](C)CN([C@@H](C)CO)C(=O)c2cc(NC(=O)Nc3ccc(F)cc3)ccc2O1	none (no result: proKLK7 act, ADAM17 inh, ADAM10 inh)
Cc1nc(C)c(-c2nnc(-c3ccc(C(C)(C)C)cc3)o2)cc1C(=O)NN	ADAM17 inh 10 (no result: Ecoli rRNA inh, FGF22 binding) | ADAM10 counter inactive | ADAM17 confirm inactive
O=C(CCCCCn1c(=S)[nH]c2ccc(N3CCOCC3)cc2c1=O)NCc1ccc2c(c1)OCO2	none
CC(C)(C)OC(=O)NCCCC[C@H](NC(=O)c1nc[nH]c1C(=O)NCC(=O)OCc1ccccc1)C(=O)OC(C)(C)C	ADAM17 inh 11.1, ADAM10 inh 23.7 | ADAM10 confirm inactive | ADAM17 counter inactive | ADAM10 counter 24.9 | ADAM17 confirm 17.9
CC(=O)N(C)C[C@@H]1Oc2cc(C#CC3CCCC3)ccc2S(=O)(=O)N([C@@H](C)CO)C[C@H]1C	none (no result: proKLK7 act, ADAM17 inh, ADAM10 inh)
CCCCCC(=O)N1C[C@H](n2cc(-c3ccc(F)cc3)nn2)[C@@H](O)C[C@@H]1c1ccc(Cl)cc1	ADAM17 inh 12.8, ADAM10 inh 30.9 | ADAM10 confirm inactive | ADAM17 counter inactive | ADAM10 counter 26.1 | ADAM17 confirm 13.2
